Consider 40 compounds from PubChem BioAssay.

Calls of active or inactive are those of the source.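 How the source made its calls, unless noted: active means primary screen active and over 50% activation in each of two duplicate runs; inactive means the rest.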

One assay concerns transient receptor potential cation channel C4 beta (TRPC4), mouse. The assay is described as follows: activators of mouse TRPC4 channel, confirmation, cell-based, second round, Fluo4, HEK293 TRPC4beta/mu-opioid, 1 µM (AID 2461).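 On activation: 0% = wells without test compound as baseline of integrated fluorescence ratio.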 Particulars: Fluo4 calcium fluorescence, at 1 µM; stronger effect = higher value.
For `COc1ccc(C(CCNCc2ccc(N(C)C)cc2)c2ccccc2)cc1` (stereo not given), the outcome was inactive.
Consider `COc1ccc(C(=O)NNC(=S)NC(=O)c2cccs2)cc1`, for which the outcome was inactive.
Turning to `Cc1cccc(C(=O)NC(=S)NNC(=O)Cc2ccccc2)c1`, the result was inactive.
For the compound `COc1ccc(CC(=O)NCC(c2ccc(OC)cc2)N(C)C)cc1` (stereo not given), the activation was 95% (active).
As for `COc1cccc(C(=O)NC2CCCN(C3Cc4ccccc4C3)C2)c1OC` (stereo not given), the result was inactive.
On to `NC(=O)C1CCCN(CCc2ccccc2)C1` (stereo not given), for which the activation is 133% (active).
For the compound `CNC[C@H](Cc1ccccc1)NC[C@@H](Cc1cccc2ccccc12)NCCc1ccc(C)cc1`, the outcome was inactive.
On the same count and under the same terms, to `O=C(CC1C(=O)NCCN1Cc1cccc(Oc2ccccc2)c1)NCCc1ccccn1` (stereo not given) belongs “inactive”.
Consider `COc1ccccc1/C=C/CN1CCCC(CCC(=O)NCc2ccccc2F)C1` (stereo not given), for which the activation is 51% (active).
In the case of `C=CCn1c(/N=C/c2ccc(N(C)C)cc2)nc2ccccc21`, the outcome was inactive.
Take `Cc1oc(-c2ccccc2Cl)nc1CS(=O)CC(=O)NCCCN1CC(C)CC(C)C1` (stereo not given): the activation was 58% (active).
In the case of `COc1ccc(CN2CCC(N(CCc3ccccc3)Cc3ccccc3)CC2)c(OC)c1`, the outcome was inactive.
On the same count and under the same terms, to `O=C(NC(=S)NNC(=O)c1ccccc1[N+](=O)[O-])c1ccc(Br)cc1` belongs “inactive”; to `O=C(NC1CCN(Cc2ccccc2)CC1)C12CC3CC(CC(C3)C1)C2`, “inactive”.
Still for that read-out and setting: to `CCCN1CCN(C(=O)Cn2c(=O)oc3cc(S(=O)(=O)NCc4ccccc4)ccc32)CC1` belongs “inactive”; to `Cn1c2ccccc2c(=O)c2c(=O)n(C3CCCCC3)c(-c3ccco3)nc21`, “inactive”; to `OCCC1CN(Cc2ccccc2-c2ccco2)CCN1Cc1ccccc1` (stereo not given), “inactive”.
Still for that read-out and setting: to `CCN1CCCC1CNS(=O)(=O)c1c(C)cc(C)cc1C` (stereo not given) belongs “inactive”; to `Cc1ccc(OCC(=O)N(C)CCc2ccccn2)cc1`, “inactive”.
In the case of `CC(C)n1cnc2c(N(C)c3ccccc3)nc(N(CCN(C)C)Cc3ccccc3)nc21`, the result was inactive.
In the case of `CCC(=O)N1CCc2cc(Br)cc(S(=O)(=O)NCCCN(CC)Cc3ccccc3)c21`, the activation is 153% (active).
Consider `NCCCNC(=O)c1cc2ccccc2[nH]1`, for which the result was inactive.
In the case of `CN(C)C(CNC(=O)Nc1cccc(Cl)c1)c1cccnc1` (stereo not given), the activation is 106% (active).
With `CN(C)C(CNC(=O)CCS(=O)(=O)c1ccccc1)c1ccccc1` (stereo not given), the activation is 75% (active).
As for `COc1c2c(cc3c1C(CC(O)Cc1ccccc1)N(C)CC3)OCO2` (stereo not given), the result was inactive.
On to `CC1CN(C)C(C)c2c1oc1ccc(N)cc21` (stereo not given), for which the activation was 73% (active).
Consider `CN(C)c1ccc(C(CNC(=O)Cc2cccc3ccccc23)N(C)C)cc1` (stereo not given), for which the result was inactive.
The same measure, in the same setting: for `Cc1cc(C)cc(NC(=S)N2CCN(c3ncc(C(F)(F)F)cc3Cl)CC2)c1` the value was “inactive”; for `COC(=O)C1CCN(Cc2cn(-c3ccccc3)nc2-c2ccc3c(c2)OCO3)CC1`, “inactive”.
For `Cc1cccc(OCCOCCN2CCNCC2)c1C`, the activation is 69% (active).
Regarding `O=C1/C(=C\c2cc([N+](=O)[O-])ccc2O)SC(=S)N1Cc1ccc(Cl)cc1`, the outcome was inactive.
Same read-out and setting: to `CCn1c(N2CCN(S(=O)(=O)CC)CC2)nc2ccccc21` belongs “inactive”.
Still for that read-out and setting: for `COc1ccc(CSCCN)cc1Cl` the value was “inactive”.
In the case of `O=C1S/C(=C\c2ccc(N3CCOCC3)o2)C(=O)N1Cc1c(F)cccc1Cl`, the result was inactive.
On the same count and under the same terms, for `CC(C)(C)[C@H]1C=C(C(=O)NCc2ccccc2)O[C@@H](OCc2ccc(CO)cc2)C1` the value was “inactive”; for `Nc1c(C(=O)c2ccccc2)sc2nsc(SCCN3CCCC3)c12`, “inactive”.
In the case of `O=C(CC(=O)c1c(F)cccc1Cl)c1ccccc1O`, the outcome was inactive.
Same read-out and setting: for `Cc1ccccc1Cn1c(CN2CCc3ccccc3C2)nc2c1c(=O)n(C)c(=O)n2C` the value was “inactive”; for `Cc1csc2c(N3CCN(C(=O)Nc4ccc(OC(F)(F)F)cc4)CC3)ncnc12`, “inactive”; for `O=S(=O)(NCCc1csc(-c2ccccc2)n1)c1cccnc1`, “inactive”.

The subject of a further assay is TRPC4 (transient receptor potential cation channel C4 beta), mouse. The assay is described as follows: positive allosteric modulators of mouse TRPC4, confirmation, cell-based, second round, Fluo-4, HEK293 TRPC4beta/mu-opioid, 1 µM (AID 2554;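 active means primary screen hit whose fluorescence ratio, in both repeats, exceeds the weak agonist control mean by 3 SD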). Particulars: DAMGO EC20, Fluo-4 calcium flux, at 1 µM; stronger effect = higher value.
Take `COc1ccc(C(CCNCc2ccc(N(C)C)cc2)c2ccccc2)cc1` (stereo not given): the outcome was inactive.
Regarding `COc1ccc(C(=O)NNC(=S)NC(=O)c2cccs2)cc1`, the result was inactive.
The same measure, in the same setting: to `Cc1cccc(C(=O)NC(=S)NNC(=O)Cc2ccccc2)c1` belongs “inactive”; to `COc1ccc(CC(=O)NCC(c2ccc(OC)cc2)N(C)C)cc1` (stereo not given), “inactive”.
Turning to `COc1cccc(C(=O)NC2CCCN(C3Cc4ccccc4C3)C2)c1OC` (stereo not given), the outcome was inactive.
Same read-out and setting: to `NC(=O)C1CCCN(CCc2ccccc2)C1` (stereo not given) belongs “inactive”; to `CNC[C@H](Cc1ccccc1)NC[C@@H](Cc1cccc2ccccc12)NCCc1ccc(C)cc1`, “inactive”; to `O=C(CC1C(=O)NCCN1Cc1cccc(Oc2ccccc2)c1)NCCc1ccccn1` (stereo not given), “inactive”.
Still for that read-out and setting: for `COc1ccccc1/C=C/CN1CCCC(CCC(=O)NCc2ccccc2F)C1` (stereo not given) the value was “inactive”.
On the same count and under the same terms, to `C=CCn1c(/N=C/c2ccc(N(C)C)cc2)nc2ccccc21` belongs “inactive”; to `Cc1oc(-c2ccccc2Cl)nc1CS(=O)CC(=O)NCCCN1CC(C)CC(C)C1` (stereo not given), “inactive”.
Take `COc1ccc(CN2CCC(N(CCc3ccccc3)Cc3ccccc3)CC2)c(OC)c1`: the outcome was inactive.
The same measure, in the same setting: for `O=C(NC(=S)NNC(=O)c1ccccc1[N+](=O)[O-])c1ccc(Br)cc1` the value was “inactive”; for `O=C(NC1CCN(Cc2ccccc2)CC1)C12CC3CC(CC(C3)C1)C2`, “inactive”.
Still for that read-out and setting: to `CCCN1CCN(C(=O)Cn2c(=O)oc3cc(S(=O)(=O)NCc4ccccc4)ccc32)CC1` belongs “inactive”.
`Cn1c2ccccc2c(=O)c2c(=O)n(C3CCCCC3)c(-c3ccco3)nc21`: the result was inactive.
Same read-out and setting: to `OCCC1CN(Cc2ccccc2-c2ccco2)CCN1Cc1ccccc1` (stereo not given) belongs “inactive”; to `CCN1CCCC1CNS(=O)(=O)c1c(C)cc(C)cc1C` (stereo not given), “inactive”.
Same read-out and setting: to `Cc1ccc(OCC(=O)N(C)CCc2ccccn2)cc1` belongs “inactive”; to `CC(C)n1cnc2c(N(C)c3ccccc3)nc(N(CCN(C)C)Cc3ccccc3)nc21`, “inactive”; to `CCC(=O)N1CCc2cc(Br)cc(S(=O)(=O)NCCCN(CC)Cc3ccccc3)c21`, “inactive”.
Same read-out and setting: to `NCCCNC(=O)c1cc2ccccc2[nH]1` belongs “inactive”; to `CN(C)C(CNC(=O)Nc1cccc(Cl)c1)c1cccnc1` (stereo not given), “inactive”.
Turning to `CN(C)C(CNC(=O)CCS(=O)(=O)c1ccccc1)c1ccccc1` (stereo not given), the result was inactive.
As for `COc1c2c(cc3c1C(CC(O)Cc1ccccc1)N(C)CC3)OCO2` (stereo not given), the outcome was inactive.
The same measure, in the same setting: for `CC1CN(C)C(C)c2c1oc1ccc(N)cc21` (stereo not given) the value was “inactive”; for `CN(C)c1ccc(C(CNC(=O)Cc2cccc3ccccc23)N(C)C)cc1` (stereo not given), “inactive”; for `Cc1cc(C)cc(NC(=S)N2CCN(c3ncc(C(F)(F)F)cc3Cl)CC2)c1`, “inactive”.
For the compound `COC(=O)C1CCN(Cc2cn(-c3ccccc3)nc2-c2ccc3c(c2)OCO3)CC1`, the result was inactive.
The same measure, in the same setting: to `Cc1cccc(OCCOCCN2CCNCC2)c1C` belongs “inactive”.
On the same count and under the same terms, for `O=C1/C(=C\c2cc([N+](=O)[O-])ccc2O)SC(=S)N1Cc1ccc(Cl)cc1` the value was “inactive”; for `CCn1c(N2CCN(S(=O)(=O)CC)CC2)nc2ccccc21`, “inactive”; for `COc1ccc(CSCCN)cc1Cl`, “inactive”.
Turning to `O=C1S/C(=C\c2ccc(N3CCOCC3)o2)C(=O)N1Cc1c(F)cccc1Cl`, the result was inactive.
On the same count and under the same terms, to `CC(C)(C)[C@H]1C=C(C(=O)NCc2ccccc2)O[C@@H](OCc2ccc(CO)cc2)C1` belongs “inactive”; to `Nc1c(C(=O)c2ccccc2)sc2nsc(SCCN3CCCC3)c12`, “inactive”.
On the same count and under the same terms, to `O=C(CC(=O)c1c(F)cccc1Cl)c1ccccc1O` belongs “inactive”.
`Cc1ccccc1Cn1c(CN2CCc3ccccc3C2)nc2c1c(=O)n(C)c(=O)n2C`: the potentiation is 6% (active).
Consider `Cc1csc2c(N3CCN(C(=O)Nc4ccc(OC(F)(F)F)cc4)CC3)ncnc12`, for which the result was inactive.
Still for that read-out and setting: for `O=S(=O)(NCCc1csc(-c2ccccc2)n1)c1cccnc1` the value was “inactive”.
